Bioassay records from PubChem BioAssay.
TGFb SMAD3 inh: qHTS for Inhibitors of TGF-b; HepG2 CAGA-GFP TGF-b/SMAD3 reporter, GFP fluorescence, 18 h; TGF-beta stimulated, 500 pg/mL final; Potency, µM (top dose mostly 46.1 µM), without a hit: at the top dose activity, negative = inhibition, actives largely listed as inhibitors; hit rate 1.2% among 410,000; AID 588855, 2011; further: potency means the concentration at half of the fitted maximal effect; on the % scale 0 is the no-effect control and ±100 the full control effect; nearly all actives have a fitted effect of over 65% in size
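Inhibition was scored as loss of TGF-beta-induced (500 pg/mL final, 18 hours, 37 degrees C) GFP in HEPG2 cells carrying a CAGA-GFP reporter, in DMEM with 1% FBS. Well GFP was summed per cell; Activity was normalised to unstimulated and stimulated DMSO wells, then concentration-response fitting.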
ATXN2 expr inh: Primary qHTS for Inhibitors of ATXN expression | Potency, µM (series often up to 57 µM), inactives show top-dose activity change, negative = inhibition, actives largely listed as inhibitors | HEK-293 ATXN2-luciferase reporter, luminescence, 24 h | hit rate 0.72% among 360,000; further: potency means the concentration at half of the fitted maximal effect; on the % scale 0 is the no-effect control and ±100 the full control effect; nearly all actives have a fitted effect of over 55% in size
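ATXN2-luciferase reporter cells (luciferase flanked by upstream and downstream ATXN2 gene portions) were treated 24 h at 37 °C with compounds at up to 57 uM. SteadyGlo luminescence gave expression; GF-AFC fluorescence gave viability.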
S2 tox: Viability Counterscreen for Primary qHTS for Inhibitors of ATXN expression | S2 cells (HEK-293 line with an ATXN2-luciferase reporter) viability, CellTiter-Fluor protease fluorescence, 24 h | Potency, µM (doses to about 56.7 µM), most hits filed as cytotoxic | hit rate 0.49% among 400,000; further: potency means the concentration at half of the fitted maximal effect; nearly all actives have a fitted effect of over 40% in size
HepG2 viability: qHTS for Inhibitors of TGF-b: Cytotox Counterscreen; HepG2 CAGA-GFP viability, ATP luminescence, 18 h; Potency, µM (series often up to 46.1 µM), without a hit: at the top dose activity change, negative = cytotoxicity, most hits filed as cytotoxic; hit rate 0.76% among 410,000; AID 588856, 2011; further: potency means the concentration at half of the fitted maximal effect
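HepG2 CAGA-GFP cells (1000/well, DMEM with 1% FBS) received compound, then TGF-beta at 500 pg/mL final, and were incubated 18 hours at 37 degrees C. Viability was read by CellTiter-Glo luminescence. Media-only wells were set as complete cell-killing and DMSO as no toxicity.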
Giardia killer: Small Molecules that selectively kill Giardia lamblia: qHTS; Giardia lamblia trophozoite viability; activity change, % at 7.66 µM, hits read low; hit rate 0.15% among 340,000; AID 540267, 2011; in the data active means activity change below about -80%; inconclusive means between about -30% and that limit;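 further: parasites exposed to compound for two days anaerobically before the ATP read; on the % scale 0 is the no-effect control and ±100 the full control effect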
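Giardia lamblia trophozoites (100 cells/well) were incubated with compounds for 48 h at 37 deg C under anaerobic conditions. Viability was read as ATP content by one-step luminescence after 15-30 min at room temperature.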
uPA generation: qHTS for Inhibitors of Cell Surface uPA Generation. AID 540303, 2011. cell surface uPA generation assay, qHTS. hit rate 0.31% among 330,000. Potency, µM (titrated, usually from 38.3 µM), for inactives: at the top dose activity change, negative = inhibition, hits mostly inhibitors; active means well fitted inhibition curve with a large enough effect; inconclusive means small, poorly fitted or top-dose-only effect; inactive means no such curve, though single readings can be large or run the other way; tested in mouse RAW 264.7 cells; further: potency means the concentration at half of the fitted maximal effect; on the % scale 0 is the no-effect control and ±100 the full control effect; nearly all actives have a fitted effect of over 55% in size
Numbers without * were called inactive; ! = repeats disagree. Rows were chosen to be rich in hits. Some 2.6% of all compounds tested hit in one or more screens of this group. Unless noted, the call rests on the fitted dose curve; in most records, active means well fitted curve in the direction sought with a large enough effect; inconclusive means small, poorly fitted or top-dose-only effect, or another doubt; inactive means no such curve, though single readings can be large; an effect the other way counts as inactive or inconclusive.

How did CN(CC(=O)Nc1cccc(F)c1)C(=O)c1ccc2c(c1)CC(c1ccccc1)OC2=O (stereo not given) do in these assays?
TGFb SMAD3 inh: 12%; ATXN2 expr inh: -37%; S2 tox: inconclusive; HepG2 viability: -10%; Giardia killer: 1; uPA generation: 4µM*

What do the screens show for `C=CCN=C1NN=C(c2cc(C)n(CCOC)c2C)CS1`?
TGFb SMAD3 inh: -4%; ATXN2 expr inh: -23%; S2 tox: inactive; HepG2 viability: -5%; Giardia killer: 12; uPA generation: 2%

How did COc1cccc(Cc2nc3ccccc3nc2SCC(=O)N2CCN(c3ccccc3)CC2)c1 do in these assays?
TGFb SMAD3 inh: -2%; HepG2 viability: -20%

Results for COc1ccc(C2CC(c3cccs3)=NN2C(=O)CCl)cc1OC (stereo not given) ?
TGFb SMAD3 inh: 10µM*; ATXN2 expr inh: 13µM*; S2 tox: 11µM*; HepG2 viability: 7.1µM*; Giardia killer: -4; uPA generation: -12%

How did CCOc1ccc(NCc2cccn2-c2nnc(N3CCC(C(=O)NCCCN4CC(C)CC(C)C4)CC3)s2)cc1 (stereo not given) do in these assays?
TGFb SMAD3 inh: inconclusive; ATXN2 expr inh: 32µM*; S2 tox: inconclusive; HepG2 viability: -87%; Giardia killer: -6; uPA generation: 2%

How did CCN1/C(=C/c2ccc3ccccc3[n+]2CCCS(=O)(=O)[O-])C=Cc2cc(C)ccc21 do in these assays?
TGFb SMAD3 inh: -21%; ATXN2 expr inh: -16%; S2 tox: 18µM*; HepG2 viability: -15%; Giardia killer: 9; uPA generation: -6%

How did CC(C)N1CC(C(=O)Nc2cc(Cl)cc(Cl)c2)CC1=O (stereo not given) do in these assays?
TGFb SMAD3 inh: -8%; S2 tox: inactive; HepG2 viability: -1%; Giardia killer: 6; uPA generation: 7.1µM*

Results for O=C(N/N=C/c1ccc([N+](=O)[O-])o1)c1ccc(O)cc1 ?
TGFb SMAD3 inh: inconclusive; ATXN2 expr inh: 11µM*!; S2 tox: inconclusive; HepG2 viability: -95%; Giardia killer: -26; uPA generation: 7.1µM*

How did Cc1ccc(S(=O)(=O)C2(C(=O)Nc3ccc(C)c(Cl)c3)CC2)cc1 do in these assays?
TGFb SMAD3 inh: -12%; ATXN2 expr inh: 4%; S2 tox: inactive; HepG2 viability: -1%

How did CC(C)C(NS(C)(=O)=O)c1nnc2n1CCN(Cc1ccnc3ccccc13)CC2 (stereo not given) do in these assays?
S2 tox: inactive

What do the screens show for `C/C(=N\NC(=O)c1cc(C)nc2ccccc12)c1ccccn1`?
TGFb SMAD3 inh: 4µM*; ATXN2 expr inh: inconclusive; S2 tox: inconclusive; HepG2 viability: -37%; Giardia killer: 14; uPA generation: inconclusive

How did C=CCn1c(C)cc(C(=O)Cn2ncc(Cl)c(Cl)c2=O)c1C do in these assays?
TGFb SMAD3 inh: -1%; ATXN2 expr inh: inconclusive; S2 tox: 35µM*; HepG2 viability: -35%; Giardia killer: -23; uPA generation: 4%

How did Cc1ccc(O)c(N)c1 do in these assays?
TGFb SMAD3 inh: -19%; ATXN2 expr inh: 12%; S2 tox: inactive; HepG2 viability: -43%; Giardia killer: -11; uPA generation: 2.8µM*

How did O=[N+]([O-])c1cc(Cl)cc(/C=N\Nc2ccccn2)c1O do in these assays?
TGFb SMAD3 inh: inconclusive; ATXN2 expr inh: 7.1µM*; S2 tox: inconclusive; HepG2 viability: -44%; Giardia killer: 0; uPA generation: -6%

Results for CN[C@H]1[C@@H](O)[C@@H]2O[C@@H]3O[C@H](C)CC(=O)[C@]3(O)O[C@@H]2[C@@H](NC)[C@H]1O ?
ATXN2 expr inh: 27µM*

Results for Cc1onc(-c2c(Cl)cccc2Cl)c1C(=O)Cl ?
ATXN2 expr inh: 6%; S2 tox: inactive

Results for O=[N+]([O-])c1cc(Cl)ccc1Sc1cccc2cccnc12 ?
TGFb SMAD3 inh: -1%; ATXN2 expr inh: -5%; S2 tox: inactive; HepG2 viability: -15%; Giardia killer: 10; uPA generation: -5%

Results for COc1ccccc1CNCCSc1nnnn1C ?
TGFb SMAD3 inh: -2%; ATXN2 expr inh: 7%; S2 tox: inactive; HepG2 viability: -3%

Results for COc1ccc(CNCCC(c2ccc(F)cc2)c2ccc(OC(C)C)cc2)cc1OC (stereo not given) ?
TGFb SMAD3 inh: inconclusive; ATXN2 expr inh: inconclusive; S2 tox: inconclusive; HepG2 viability: -105%; Giardia killer: -7; uPA generation: -7%

How did CC(C)(C)CC(C)(C)N=C1Nc2ccc(Cl)cc2N[C@]12C[C@H]1CCCC(=O)N3CC[C@@H](C2)[C@@H]13 do in these assays?
TGFb SMAD3 inh: inconclusive; HepG2 viability: 8.9µM*

Results for C=CC[n+]1c(/C=C/c2ccc(OC(C)=O)c(OC)c2)ccc2ccccc21 ?
TGFb SMAD3 inh: -5%; S2 tox: 16µM*; HepG2 viability: -56%; Giardia killer: -10; uPA generation: inconclusive

How did O=C(Cn1cc(/C=C\[N+](=O)[O-])c2ccccc21)Nc1ccccc1 do in these assays?
TGFb SMAD3 inh: 8.9µM*; ATXN2 expr inh: inconclusive; HepG2 viability: 11µM*; Giardia killer: -14; uPA generation: -16%

How did Cc1cccc2cc(CN(C(=O)c3ccc(C(F)(F)F)cc3)C3CC3)c(N3CCC(O)CC3)nc12 do in these assays?
S2 tox: inactive

What do the screens show for `COc1ccc(CNC(=O)CCc2c(C)c3cc4c(C)coc4cc3oc2=O)cc1`?
TGFb SMAD3 inh: 5%; ATXN2 expr inh: 1%; S2 tox: inactive; HepG2 viability: -7%

How did COC(=O)c1ccc(CN2CCC3(CCC(CNC(=O)c4ccco4)O3)CC2)cc1 (stereo not given) do in these assays?
S2 tox: inactive

What do the screens show for `FC(F)(F)c1cnc(NNC(=S)Nc2ccccc2Cl)c(Cl)c1`?
TGFb SMAD3 inh: 7.1µM*; ATXN2 expr inh: 6µM*; S2 tox: inactive; HepG2 viability: -49%; Giardia killer: 9; uPA generation: -22%

Results for Cc1cc(N/N=C/c2ccccc2[N+](=O)[O-])nc(-n2nc(C)cc2C)n1 ?
TGFb SMAD3 inh: 2.5µM*; ATXN2 expr inh: inconclusive; S2 tox: inconclusive; HepG2 viability: -40%; Giardia killer: -8; uPA generation: -2%

How did Cc1ccc(C)c(Cn2nnc3c(=O)[nH]c(C(=O)NCc4ccco4)nc32)c1 do in these assays?
TGFb SMAD3 inh: -14%; ATXN2 expr inh: -6%; S2 tox: inactive; HepG2 viability: 0%; Giardia killer: 4; uPA generation: -10%
